Inconclusive results are not listed. Active and inactive are the calls of the source. Calls come from the whole dose curve; as a rule, active = well fitted cell-killing curve with a large enough effect; inconclusive = small, poorly fitted or top-dose-only effect, or effect the other way; inactive = no such curve, though single readings can be large or run the other way.
Test system: HeLa
Assay: Confirmatory qHTS for gynecologic anti-cancer compounds from libraries of approved drugs and bioactive compounds; note: nearly all actives have a fitted effect of over 55% in size
Conditions: gynecologic cancer cell panel viability, ATPlite luminescence, 48 h; series mostly up to 57.6 µM
How it was run: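 ATP-based luminescent viability (ATPlite) after 48 h drug treatment at 37 °C, 5% CO2, across 57.5 uM–0.977 nM in 1:3 steps. Cells seeded at 1,000 per well 16 h beforehand; IC50 values computed, HEK 293T as selectivity control.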
Potency is the fitted concentration of half-maximal effect.

| SMILES | Potency |
| --- | --- |
| C=CC(=O)Nc1cc2c(Nc3ccc(F)c(Cl)c3)ncnc2cc1OCCCN1CCOCC1 | 27.3 µM (active) |
| CC(=O)NCC(=O)N1C2CCC1c1cc(Nc3ncc(C(F)(F)F)c(NC4CCC4)n3)ccc12 (stereo not drawn) | 1.09 µM (active) |
| NC(=O)Nc1cc(-c2cccc(F)c2)sc1C(=O)NC1CCCNC1 (stereo not drawn) | 1.22 µM (active) |
| CC(C)n1c(/C=C/[C@@H](O)C[C@@H](O)CC(=O)O)c(-c2ccc(F)cc2)c2ccccc21 | 5.44 µM (active) |
| COc1cc2nccc(Oc3ccc(NC(=O)Nc4cc(C)on4)c(Cl)c3)c2cc1OC | 15.3 µM (active) |
| COc1ccc(-c2nc3ccc(C4=NNC(=O)CC4C)cc3[nH]2)cc1 (stereo not drawn) | 19.3 µM (active) |
| CN1C2CCC1CC(OC(=O)[C@H](CO)c1ccccc1)C2 (stereo partly drawn) | inactive |
| CCS(=O)(=O)c1cccc(-c2cc(C(=O)NC3CCN(C)CC3)c(C)c3[nH]c4ncc(C)cc4c23)c1 | 0.476 µM (active) |
| CCCCc1oc2ccc(NS(C)(=O)=O)cc2c1C(=O)c1ccc(OCCCN(CCCC)CCCC)cc1 | 24.3 µM (active) |
| CN1CCCC(n2nc(Cc3ccc(Cl)cc3)c3ccccc3c2=O)CC1 (stereo not drawn) | inactive |
| CC1=C(CO)C(=O)O[C@@H]([C@@H](C)[C@H]2CC[C@H]3[C@@H]4C[C@H]5O[C@]56[C@@H](O)C=CC(=O)[C@]6(C)[C@H]4CC[C@]23C)C1 | 2.11 µM (active) |
| CN(C)C/C=C/C(=O)Nc1cc2c(Nc3ccc(F)c(Cl)c3)ncnc2cc1OC1CCOC1 (stereo not drawn) | 24.3 µM (active) |
| CS(=O)(=O)c1ccc(C(=O)Nc2ccc(Cl)c(-c3ccccn3)c2)c(Cl)c1 | inactive |

From PubChem BioAssay AID1345085 (National Center for Advancing Translational Sciences (NCATS), 2018)
